# Laboratory results taken from PubChem BioAssay (NCATS).
# Values without a mark were called inactive. Records with an inconclusive call do not appear. The list shows a part of the results. Where a call stands in place of a potency, no number is given. Calls of active or inactive are those of the source. Unless noted, calls follow the shape of the dose curve; as a rule, active = well fitted curve in the direction sought with a large enough effect; inconclusive = small, poorly fitted or top-dose-only effect, or another doubt; inactive = no such curve, though single readings can be large; an effect the other way counts as inactive or inconclusive.
# How the values were obtained:
# [1] = qHTS Assay for Inhibitors of Fructose-1,6-bisphosphate Aldolase from Giardia Lamblia: Mammalian cellular toxicity (AID 2786);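 also: compound exposure lasted 48 h before reading; nearly all actives have a fitted effect of over 60% in size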; also: potency is read from the fitted curve at half-maximal effect
# Method in brief: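 CHO cells seeded at 250 cells/well with pin-tool-added compound, incubated 48 h at 37 °C, 5% CO2. Viability read as ATP content by ATPlite luminescence after 20 min.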
# [2] = target: Fructose-bisphosphate aldolase (Giardia intestinalis (strain ATCC 50803 / WB clone C6)) (UniProt A8B2U2); assay: qHTS Assay for Inhibitors of Fructose-1,6-bisphosphate Aldolase from Giardia Lamblia: Primary screen confirmation (AID 2787);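 also: aldolase product measured through coupled diaphorase step turning resazurin into fluorescent resorufin; nearly all actives have a fitted effect of over 45% in size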
# Method in brief: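 FBPA (40 nM in enzyme reagent, with 30 uM ZnCl2) was preincubated 10 min at RT with compound up to 57.5 uM final. Substrate plus coupled detection system was then added, and fluorescence (525/598 nm) was read after 20 min at RT.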
# [3] = qHTS Assay for Inhibitors of Fructose-1,6-bisphosphate Aldolase from Giardia Lamblia: Giardia lamblia growth inhibition (AID 2785); also: nearly all actives have a fitted effect of over 70% in size; also: potency is read from the fitted curve at half-maximal effect
# Method in brief: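 G. lamblia WB trophozoites (100 cells/well) were grown with compound at 37C for 48 h in modified TYI-S-33 medium, pH 7.0. Growth was measured by ATPlite luminescence after 20 min at room temperature.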
# [4] = target: Endonuclease 4 (Escherichia coli (strain K12)) (UniProt P0A6C1); assay: Counterscreen for APE1 Inhibitors: qHTS Assay for Inhibitors of Endonuclease IV (AID 2565)
# Method in brief: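 Conditions: 2 nM enzyme, 50 nM TAMRA/BHQ-2 substrate, pH 7.5 Tris buffer with 2 mM MgCl2, RT. Compound preincubation 15 min; readout three fluorescence reads 60 s apart, third-minus-first.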
# [5] = target: DNA repair nuclease/redox regulator APEX1 (Homo sapiens) (UniProt P27695); assay: Confirmation qHTS Assay for Inhibitors of the Human Apurinic/apyrimidinic Endonuclease 1 (APE1) (AID 2572); also: nearly all actives have a fitted effect of over 30% in size; also: potency is read from the fitted curve at half-maximal effect;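 as to activity change, negative = inhibition: fluorescence gain from purified APE1 cutting a TAMRA/BHQ-2 THF abasic duplex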
# Method in brief: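 Cleavage of a tetrahydrofuran abasic site in a 50 nM (final) TAMRA/BHQ-2 duplex was tracked by rising fluorescence, measured in kinetic mode; reaction progress computed from the first-to-third read difference.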
# [6] = qHTS Assay for Inhibitors of Fructose-1,6-bisphosphate Aldolase from Giardia Lamblia: Coupling assay counterscreen confirmation (AID 2795); also: nearly all actives have a fitted effect of over 55% in size
# Method in brief: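 Concentration-response counterscreen (up to 57.5 uM final) of aldolase-screen hits against coupling enzymes only. Substrate, coupling system and AmpLite Red were added after a 10 min RT preincubation; fluorescence was taken 20 min later at 525/598 nm.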
# [7] = target: Fructose-bisphosphate aldolase A (Oryctolagus cuniculus) (UniProt P00883); assay: qHTS Assay for Inhibitors of Fructose-1,6-bisphosphate Aldolase from Giardia Lamblia: Rabbit FBPA Selectivity (AID 2794); also: nearly all actives have a fitted effect of over 60% in size
# Method in brief: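 Glyceraldehyde-3-phosphate-coupled detection measures rabbit Class I aldolase turnover via AmpLite Red fluorescence. Compounds (final up to 57.5 uM) preincubated 10 min; signal read 20 min post-substrate at RT.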
# [8] = AP1 Signaling Pathway (AID 357; active = well fitted curve in either direction with a large enough effect, not every such curve was filed as active;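 also: ME-180 reporter cells stimulated with EGF at its EC50 level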); settings: ME-180 AP-1-bla reporter, EGF-induced, beta-lactamase ratio, 5 h; at 7.69 µM (top of the series) unless noted
# Method in brief: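 A ratiometric CCF4 readout (405 nm excitation; 460 and 530 nm emission) quantified AP-1-driven beta-lactamase in ME-180 cells after 5 h with compound and EC50 EGF; AC50 values were derived for activators and inhibitors.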
# [9] = NFAT Signaling Pathway (AID 444; active = well fitted curve in either direction with a large enough effect, not every such curve was filed as active;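 also: carbachol stimulus at about its EC50 of 1 µM final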); settings: Jurkat NFAT-bla M1, carbachol, beta-lactamase ratio, 5 h; at 7.69 µM (top of the series) unless noted
# Method in brief: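 Jurkat cells with NFAT-driven β-lactamase reporter and co-expressed M1 receptor, stimulated with carbachol (final 1 uM, ~EC50), compound titration, 5 h at 37 °C. CCF4 loaded 1 h at RT; 460/530 nm ratio gave %activity and AC50.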
# [10] = Stat Signaling Pathway (AID 446; active = well fitted curve in either direction with a large enough effect, not every such curve was filed as active;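 also: ME-180 cervical cancer cells given 40 pM IL-6 alongside compound; SIE-controlled beta-lactamase reporter measured as 460/530 nm FRET emission ratio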); settings: ME-180 (cervical carcinoma) SIE beta-lactamase reporter, IL-6 stimulated, 5 h; at 7.69 µM (top of the series) unless noted
# Method in brief: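 Normalization used AC90 stimulation (300 pM IL-6) and AC90 inhibition (125 nM pan-JAK inhibitor at 40 pM IL-6). The underlying signal is SIE-driven beta-lactamase in ME-180 cells after 5 h IL-6 exposure with compound.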
# [11] = target: Glucocorticoid receptor (Homo sapiens) (UniProt P04150); assay: GR-GFP Redistribution (AID 450;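 active = compounds whose dose series gives a full or clear partial fitted curve of increased nuclear translocation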; also: potency is read from the fitted curve at half-maximal effect); settings: U2OS GR-GFP nuclear translocation, laser cytometry, 2 h
# [12] = target: Tyrosyl-DNA phosphodiesterase 1 (Homo sapiens) (UniProt Q9NUW8); assay: Confirmation Assay for Inhibitors of Tyrosyl-DNA Phosphodiesterase (TDP1) (AID 489007); settings: recombinant human TDP1 enzymatic activity, dose-response; also: potency is read from the fitted curve at half-maximal effect; nearly all actives have a fitted effect of over 40% in size
# Method in brief: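 AlphaScreen assay of tyrosine-FITC cleavage from a biotinylated DNA substrate (15 nM) by E. coli-expressed human Tdp1 (1 nM). Sequence: compound preincubation 15 min, reaction 5 min, bead detection 10 min, all at room temperature. No-enzyme wells give maximum signal.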
# [13] = target: DNA repair nuclease/redox regulator APEX1 (Homo sapiens) (UniProt P27695); assay: qHTS FP-Based Assay for Inhibitors of the Human Apurinic/apyrimidinic Endonuclease 1 (APE1) (AID 2573)
# Fructose-bisphosphate aldolase (Giardia intestinalis (strain ATCC 50803 / WB clone C6)), sequence (A8B2U2 whole entry, looked up): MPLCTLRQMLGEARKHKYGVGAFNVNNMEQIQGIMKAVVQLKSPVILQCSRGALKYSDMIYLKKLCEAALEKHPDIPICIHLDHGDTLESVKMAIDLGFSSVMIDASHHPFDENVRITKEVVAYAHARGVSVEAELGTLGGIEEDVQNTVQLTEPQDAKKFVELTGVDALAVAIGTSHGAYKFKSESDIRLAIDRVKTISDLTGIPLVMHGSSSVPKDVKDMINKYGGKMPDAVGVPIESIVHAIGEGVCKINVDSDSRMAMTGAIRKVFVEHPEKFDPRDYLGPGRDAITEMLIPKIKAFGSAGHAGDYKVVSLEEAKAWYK
# DNA repair nuclease/redox regulator APEX1 (Homo sapiens), sequence (P27695 whole entry, looked up): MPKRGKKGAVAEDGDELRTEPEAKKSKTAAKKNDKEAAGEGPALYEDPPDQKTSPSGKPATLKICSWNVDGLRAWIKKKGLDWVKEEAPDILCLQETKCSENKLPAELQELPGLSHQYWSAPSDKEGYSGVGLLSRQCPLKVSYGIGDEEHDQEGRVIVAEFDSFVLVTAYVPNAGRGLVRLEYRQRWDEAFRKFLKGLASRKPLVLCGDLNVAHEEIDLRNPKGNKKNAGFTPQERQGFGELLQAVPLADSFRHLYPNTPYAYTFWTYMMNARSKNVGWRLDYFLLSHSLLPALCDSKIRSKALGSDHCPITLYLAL
# Fructose-bisphosphate aldolase A (Oryctolagus cuniculus), sequence (P00883 whole entry, looked up): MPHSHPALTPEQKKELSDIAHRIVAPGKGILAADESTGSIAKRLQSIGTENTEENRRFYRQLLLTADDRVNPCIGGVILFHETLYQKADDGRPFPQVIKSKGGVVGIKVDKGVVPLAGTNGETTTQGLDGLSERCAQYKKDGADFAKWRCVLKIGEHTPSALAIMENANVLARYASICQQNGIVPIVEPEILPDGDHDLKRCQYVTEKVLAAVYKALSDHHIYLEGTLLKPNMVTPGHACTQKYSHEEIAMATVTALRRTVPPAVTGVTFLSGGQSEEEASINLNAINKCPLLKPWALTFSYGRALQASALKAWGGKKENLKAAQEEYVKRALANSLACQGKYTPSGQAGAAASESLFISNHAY
# Tyrosyl-DNA phosphodiesterase 1 (Homo sapiens), sequence (Q9NUW8 whole entry, looked up): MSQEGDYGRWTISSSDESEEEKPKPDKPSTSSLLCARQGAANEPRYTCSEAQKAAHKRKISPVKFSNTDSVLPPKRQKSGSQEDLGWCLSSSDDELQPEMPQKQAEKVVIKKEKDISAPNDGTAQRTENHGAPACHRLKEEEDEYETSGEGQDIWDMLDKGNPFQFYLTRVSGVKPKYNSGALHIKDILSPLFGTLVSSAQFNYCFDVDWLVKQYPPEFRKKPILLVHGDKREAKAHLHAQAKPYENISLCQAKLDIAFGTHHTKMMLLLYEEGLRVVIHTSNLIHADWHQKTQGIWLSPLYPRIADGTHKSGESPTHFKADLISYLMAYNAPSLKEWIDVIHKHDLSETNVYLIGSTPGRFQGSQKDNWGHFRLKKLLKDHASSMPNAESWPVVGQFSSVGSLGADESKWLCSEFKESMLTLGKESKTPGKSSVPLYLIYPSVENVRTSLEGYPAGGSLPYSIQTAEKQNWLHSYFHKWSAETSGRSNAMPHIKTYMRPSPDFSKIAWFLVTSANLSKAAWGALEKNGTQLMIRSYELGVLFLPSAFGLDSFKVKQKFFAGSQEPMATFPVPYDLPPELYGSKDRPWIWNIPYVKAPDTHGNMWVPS
# Glucocorticoid receptor (Homo sapiens), sequence (P04150 whole entry, looked up): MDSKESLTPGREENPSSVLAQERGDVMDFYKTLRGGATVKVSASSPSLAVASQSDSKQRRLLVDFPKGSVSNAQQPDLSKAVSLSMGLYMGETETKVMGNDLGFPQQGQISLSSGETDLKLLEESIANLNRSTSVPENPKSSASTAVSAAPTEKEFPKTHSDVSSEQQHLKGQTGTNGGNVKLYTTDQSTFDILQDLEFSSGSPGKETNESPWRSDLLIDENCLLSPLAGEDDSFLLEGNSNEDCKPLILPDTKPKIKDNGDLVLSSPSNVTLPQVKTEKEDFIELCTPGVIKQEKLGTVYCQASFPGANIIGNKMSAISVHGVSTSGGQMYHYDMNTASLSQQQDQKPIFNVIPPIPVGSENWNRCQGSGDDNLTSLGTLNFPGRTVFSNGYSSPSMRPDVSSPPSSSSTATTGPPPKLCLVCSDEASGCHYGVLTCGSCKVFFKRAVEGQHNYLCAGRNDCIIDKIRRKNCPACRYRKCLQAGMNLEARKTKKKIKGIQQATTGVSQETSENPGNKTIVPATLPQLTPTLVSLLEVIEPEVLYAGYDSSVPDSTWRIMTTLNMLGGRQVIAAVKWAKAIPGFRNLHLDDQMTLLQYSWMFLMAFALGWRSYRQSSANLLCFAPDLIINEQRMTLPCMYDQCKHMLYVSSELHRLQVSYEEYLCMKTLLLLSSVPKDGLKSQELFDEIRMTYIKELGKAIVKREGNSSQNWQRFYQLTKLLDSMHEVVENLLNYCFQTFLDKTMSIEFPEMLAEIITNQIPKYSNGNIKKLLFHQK
compound,measurement,setting,value
Cc1nnc(SCC2=C(C(=O)O)N3C(=O)C(NC(=O)Cn4nc(C)c(Cl)c4C)C3SC2)s1 (stereo unspecified),Potency,[1],inactive
Cc1cccc(-c2nnc(SCC(=O)O)n2Cc2ccccc2)c1,outcome,[2],inactive
C=CCc1cc(C)ccc1OCCCn1ccnc1,Potency,[1],inactive
O=C(CSc1cccc[n+]1[O-])c1ccc(-c2ccccc2)cc1,Potency,[3],inactive
same,Potency,[1],inactive
O=C(CN1CCN(S(=O)(=O)/C=C/c2ccccc2)CC1)NC(=O)NCc1ccco1,outcome,[4],inactive
COc1ccc(NC(=O)CSc2nc(NS(=O)(=O)c3ccc(C)cc3)cc(=O)[nH]2)cc1,Potency,[5],39.8 µM (active)
Oc1[nH]c2ccc(Br)cc2c1N=Nc1nn[nH]n1,Potency,[1],inactive
COc1ccc(CN2CCN(Cc3ccc(OC)c(OC)c3OC)CC2)cc1,outcome,[2],inactive
same,outcome,[6],inactive
O=C1CCCN1CCCNC(=S)Nc1ccc(F)c(Cl)c1,Potency,[1],inactive
Cc1ccc(C(=O)Nc2nnc(C3=COCCO3)o2)cc1C,outcome,[2],inactive
same,outcome,[7],inactive
CC(=O)NC1CCN(CC(=O)Nc2nccs2)CC1,outcome,[2],inactive
CN1CCCc2cc(C#N)c(=O)[nH]c21,outcome,[2],inactive
same,outcome,[7],inactive
CC(=O)NS(=O)(=O)c1ccc(NC(=O)C2C3C=CC(C3)C2C(=O)O)cc1 (stereo unspecified),Potency,[5],inactive
O=C(Nc1ccccc1Cl)O/N=C(/c1ccccc1)c1ccccn1,Potency,[3],22.4 µM (active)
same,outcome,[7],inactive
CCN1CCc2c(C#N)c(NCc3ccccc3)nc(NCCO)c2C1,"activity change, negative = inhibition",[8],-9.55% [at 17.2 µM]
same,"activity change, negative = inhibition",[9],-11% [at 17.2 µM]
same,"activity, negative = inhibition",[10],-0.118% [at 17.2 µM]
same,Potency,[11],> 20.6 µM
same,Potency,[1],inactive
same,outcome,[2],inactive
same,outcome,[7],inactive
same,outcome,[6],inactive
O=C(NCc1ccccn1)c1ccc2nc(-c3ccco3)c(-c3ccco3)nc2c1,Potency,[5],8.91 µM (active)
same,Potency,[12],10 µM (active)
Clc1cccc(CN2COc3c(cc(Cl)c4cccnc34)C2)c1,outcome,[2],inactive
O=S(=O)(c1ccc(NC(=S)NN=C(C2CC2)C2CC2)cc1)N1CCOCC1,Potency,[1],inactive
same,outcome,[6],inactive
COc1cc(CN2CCN(Cc3ccc(C)cc3)CC2)c([N+](=O)[O-])cc1OC,Potency,[1],inactive
same,outcome,[7],inactive
C=CCNC(=S)/N=c1/ccccn1Cc1ccccc1,Potency,[1],inactive
same,outcome,[2],inactive
same,outcome,[6],inactive
CC(C)(C)C(=O)OCc1nc(-c2ccc(O)c(O)c2)cs1,outcome,[4],inactive
same,Potency,[5],11.2 µM (active)
same,Potency,[13],inactive
O=C(Cc1ccc(S(=O)(=O)N2CCOCC2)s1)NCCC(c1ccccc1)c1ccccc1,outcome,[4],inactive
Cc1cc(C)c2c(=O)[nH]c(SCC(=O)Nc3ccc(Br)cc3)nc2n1,Potency,[1],inactive
same,outcome,[7],inactive
CCc1ccc2c(c1)C1(NN=C(c3ccccc3)S1)C(=O)N2 (stereo unspecified),Potency,[1],25.1 µM (active)
O=C(CN1C(=O)COc2ccccc21)Nc1ccc(F)cc1,Potency,[1],inactive
C/C(=N\NC(N)=S)c1cccnc1,Potency,[1],inactive
